Records with an inconclusive call do not appear. A call without a number means that no potency is given here. The source made the active and inactive calls. Calls follow the shape of the dose curve; as a rule, active = well fitted cell-killing curve with a large enough effect in the repeat runs; inconclusive = weak or mixed curves, or effect the other way; inactive = no such curve, though single readings can be large or run the other way.

A short description of this assay: qHTS assay to identify small molecule agonists of the vitamin D receptor (VDR) signaling pathway - cell viability counter screen (AID 743224). Also: nearly all actives have a fitted effect of over 50% in size. Particulars: VDR-bla HEK293T viability, CellTiter-Glo luminescence, 16 h; series mostly up to 62.6 µM. In outline:
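Luminescence from CellTiter-Glo, read after 30 min at room temperature, reports viability of VDR-bla cells treated with compounds for 16 h at 37C in the wells used for the beta-lactamase FRET read.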
(In general: Quantitative high-throughput screening tests each substance at several concentrations.)
Turning to `CCCCCCCCCCl`, the Potency entry was “inactive”.

Take `CCOC(=O)c1ncn2c1CN(C)C(=O)c1cc(F)ccc1-2`: the Potency entry is “inactive”.

Turning to `N[C@@H](CCC(=O)N[C@@H](CS)C(=O)NCC(=O)O)C(=O)O`, the Potency entry is “inactive”.

Take `Cc1cc(C(C)(C)C)c(O)c(C)c1CC1=NCCN1`: the Potency result was “inactive”.

As for `O=C(O)Cc1ccc(Cl)cc1Cl`, the Potency result is “inactive”.

As for `O=C(OCc1ccccc1)C(=O)OCc1ccccc1`, the Potency entry was “inactive”.

For `CC(C)C(=O)OCCc1ccccc1`, the Potency entry is “inactive”.

As for `COc1cc(C(=S)N2CCOCC2)cc(OC)c1OC`, the Potency entry is “inactive”.

In the case of `COc1ccc(S(=O)(=O)N2c3ccc(Cl)cc3[C@@](O)(c3ccccc3Cl)[C@H]2C(=O)N2CCC[C@@H]2C(N)=O)cc1OC`, the Potency entry was “inactive”.

For the molecule `Cc1ccccc1C(=O)Nc1ccc(C(=O)N2CCCC(N(C)C)c3ccccc32)cc1` (centres undefined), the Potency entry was “inactive”.

With `CCCCCCCCC1CCC(=O)O1` (centres undefined), the Potency result was “inactive”.

Regarding `NS(=O)(=O)c1ccc(NC(=O)CCC(=O)O)cc1`, the Potency result was “inactive”.

Take `CCCCCCCCCCCCCC`: the Potency entry is “inactive”.

On to `CC(=O)OC(C)OC(=O)C(C)c1ccc(-c2ccccc2)c(F)c1` (centres undefined), for which the Potency entry is “inactive”.

The values above are taken from PubChem BioAssay (Tox21).
